This note sets out measurements from PubChem BioAssay.

In experiment [1] the test system is Plasmodium falciparum Sir2 (PF13_0152, Sir2A). As to the kind of experiment: Plasmodium falciparum Sir2A binding compounds – biochemical, small-molecule microarray, 635 nm fluorescence, primary screen (AID 1098).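 Note: score merges spot fluorescence intensity with its signal-to-noise ratio.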 Particulars: fluorescence 635 nm, higher = more signal.
The nature of experiment [2]: probe aDKK1 binding to arrayed compounds – biochemical, biotinylated probe, 635/667 nm fluorescence, primary screen (AID 1099).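 Note: score merges 667nm spot fluorescence with signal to noise across triplicate slides; reference of the scale not given here.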 Particulars: small-molecule microarray, higher = more signal.
Experiment [3] is described as follows: probe aCHRDL2 binding to arrayed compounds – biochemical, biotinylated probe, 635/667 nm fluorescence, primary screen (AID 1100). Particulars: small-molecule microarray, higher = more signal.
Experiment [4] is described as follows: change in splice reporter luminescence, either direction, cell-based, HEK293, spliceosome inhibition project, primary screen (AID 1101).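 Note: HEK293 cells carrying a splicing-competent luciferase reporter gene; test concentration not given here.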 The following applies: HEK293 splicing luciferase reporter, 24 h, higher = more signal, called active from +8 up or from −8 down.
Experiment [5] concerns the target Fibroblast growth factor 10 (Homo sapiens) (UniProt O15520). Nature of the experiment: compounds binding fibroblast growth factor 10 – biochemical, small-molecule microarray, 635 nm fluorescence, primary screen (AID 1102). The following applies: FGF10 binding, fluorescence 635 nm, higher = more signal.
Experiment [6] has as its system glycogen synthase kinase-3 (GSK3A per assay name; protocol says GSK3B). As to the kind of experiment: compounds binding glycogen synthase kinase-3 – biochemical, small-molecule microarray, 635 nm fluorescence, GSK3A, primary screen (AID 1103). Note: the record names both GSK3A and GSK3B. Particulars: fluorescence 635 nm, higher = more signal.
Experiment [7] has as its target Epidermal growth factor receptor (Homo sapiens) (UniProt P00533). Nature of the experiment: compounds binding epidermal growth factor receptor – biochemical, small-molecule microarray, 635 nm fluorescence, primary screen (AID 1104).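 Note: score merges 667 nm emission intensity with spot signal to noise over triplicate slides.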 The following applies: EGFR binding, higher = more signal.
Experiment [8] concerns the target Follistatin-related protein 3 (Homo sapiens) (UniProt O95633). As to the kind of experiment: compounds binding follistatin-related protein 3 – biochemical, small-molecule microarray, 635 nm fluorescence, primary screen (AID 1105).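 Note: score merges emission near 667 nm and signal to noise per printed spot across three slides.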 The following applies: FSTL3 binding, higher = more signal.
In experiment [9] the target is Dickkopf-related protein 1 (Homo sapiens) (UniProt O94907). Nature of the experiment: small molecules binding DKK1 protein – biochemical, small-molecule microarray, 635 nm fluorescence scan, primary screen (AID 1106).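 Note: score merges emission near 667 nm with signal to noise over three replicate slides.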 Particulars: higher = more signal.
Sequence of Dickkopf-related protein 1 (Homo sapiens) (O94907 whole entry, looked up): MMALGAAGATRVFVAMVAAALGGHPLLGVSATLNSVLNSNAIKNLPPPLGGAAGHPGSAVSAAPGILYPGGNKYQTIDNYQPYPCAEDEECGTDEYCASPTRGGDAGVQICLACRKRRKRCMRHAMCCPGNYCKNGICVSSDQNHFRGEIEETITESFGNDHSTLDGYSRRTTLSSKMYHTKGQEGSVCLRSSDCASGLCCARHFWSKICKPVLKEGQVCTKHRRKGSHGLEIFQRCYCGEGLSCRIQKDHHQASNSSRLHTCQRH
Experiment [10] has as its system Inhibin beta A chain (activin A). As to the kind of experiment: small molecules binding activin A – biochemical, small-molecule microarray, 635 nm fluorescence scan, primary screen (AID 1107).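 Note: mouse activin A protein probed at 4.33 µg/mL on printed slides; score merges bound-protein fluorescence near 667 nm with spot signal-to-noise.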 Particulars: INHBA, higher = more signal.

Calls of active or inactive are those of the source.

Sequence of Follistatin-related protein 3 (Homo sapiens) (O95633 whole entry, looked up): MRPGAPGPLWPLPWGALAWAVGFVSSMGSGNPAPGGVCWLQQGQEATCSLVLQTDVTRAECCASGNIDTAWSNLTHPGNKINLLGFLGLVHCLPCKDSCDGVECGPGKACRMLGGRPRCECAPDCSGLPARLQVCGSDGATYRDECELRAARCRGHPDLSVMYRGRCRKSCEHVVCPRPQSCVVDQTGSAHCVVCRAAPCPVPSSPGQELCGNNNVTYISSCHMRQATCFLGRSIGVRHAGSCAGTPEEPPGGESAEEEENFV
Sequence of Fibroblast growth factor 10 (Homo sapiens) (O15520 whole entry, looked up): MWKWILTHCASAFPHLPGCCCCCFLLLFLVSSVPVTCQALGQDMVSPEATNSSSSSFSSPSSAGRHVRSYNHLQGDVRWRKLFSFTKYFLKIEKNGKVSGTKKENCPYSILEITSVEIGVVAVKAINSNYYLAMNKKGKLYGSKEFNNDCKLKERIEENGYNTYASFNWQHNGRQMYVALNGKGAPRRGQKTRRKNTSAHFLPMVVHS
Sequence of Epidermal growth factor receptor (Homo sapiens) (P00533 whole entry, looked up): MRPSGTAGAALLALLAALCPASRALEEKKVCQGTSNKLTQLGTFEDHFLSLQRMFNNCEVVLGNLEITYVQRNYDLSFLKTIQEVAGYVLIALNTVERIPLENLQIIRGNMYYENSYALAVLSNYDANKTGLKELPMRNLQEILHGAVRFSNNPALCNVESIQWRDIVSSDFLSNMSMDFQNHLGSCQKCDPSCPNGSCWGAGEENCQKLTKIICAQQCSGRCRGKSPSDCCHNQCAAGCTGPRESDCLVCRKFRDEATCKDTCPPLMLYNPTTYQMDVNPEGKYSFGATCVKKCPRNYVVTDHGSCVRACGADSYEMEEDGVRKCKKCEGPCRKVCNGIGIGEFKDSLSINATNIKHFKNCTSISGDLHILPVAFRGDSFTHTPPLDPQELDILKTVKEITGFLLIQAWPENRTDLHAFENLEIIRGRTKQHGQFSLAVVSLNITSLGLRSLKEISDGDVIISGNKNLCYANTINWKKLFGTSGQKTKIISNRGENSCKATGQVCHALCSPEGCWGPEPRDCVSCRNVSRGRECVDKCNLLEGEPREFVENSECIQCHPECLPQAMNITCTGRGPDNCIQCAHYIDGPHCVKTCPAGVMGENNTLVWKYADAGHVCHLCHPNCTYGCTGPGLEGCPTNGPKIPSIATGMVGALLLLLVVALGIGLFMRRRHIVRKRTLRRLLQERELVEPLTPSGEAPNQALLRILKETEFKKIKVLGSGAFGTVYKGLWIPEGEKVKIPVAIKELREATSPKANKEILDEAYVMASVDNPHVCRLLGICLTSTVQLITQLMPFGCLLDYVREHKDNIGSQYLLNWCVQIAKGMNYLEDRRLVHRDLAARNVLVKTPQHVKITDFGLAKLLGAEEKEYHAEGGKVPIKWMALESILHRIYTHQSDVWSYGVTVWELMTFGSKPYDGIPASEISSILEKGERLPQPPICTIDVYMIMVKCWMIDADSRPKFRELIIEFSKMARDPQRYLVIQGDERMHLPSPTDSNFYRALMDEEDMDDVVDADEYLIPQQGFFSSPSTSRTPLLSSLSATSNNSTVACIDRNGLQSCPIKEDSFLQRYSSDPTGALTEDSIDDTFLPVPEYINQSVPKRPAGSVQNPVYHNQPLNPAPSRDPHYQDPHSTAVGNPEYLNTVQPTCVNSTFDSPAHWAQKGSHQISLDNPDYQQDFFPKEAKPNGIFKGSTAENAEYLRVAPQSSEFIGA

On to `CC(c1ccccc1)C(O)C1C=CC2C(=O)N(c3ccccc3)C(=O)C2N1Nc1ccc(C#N)cc1` (stereo not given), for which the composite z-score is 1.27 in [1]; 0.0897 in experiment [2]; 0.582 in experiment [3]; 0.975 in experiment [5]; 1.32 in experiment [6]; 0.702 in experiment [7]. Further, the composite z-score in [8] is 1.48; in experiment [9] it was -0.163; in experiment [10], 0.251. Further, the z-score in [4] was -0.44 (inactive).
In the case of `CC(=O)NCCCC[C@@H]1NC(=O)[C@H]2C[C@@H](C(=O)NCCCCCC[N+](C)(C)C)[C@@H](c3ccc(O)cc3)N2C1=O`, the composite z-score in experiment [1] was 1.71; in [2] it was -0.186; in [3], -0.414; in experiment [5] it was 0.348; in [6], 0.612; in experiment [7] it was 0.173. The composite z-score in [8] was determined as 0.946; in experiment [9], 1.23; in experiment [10], 0.965. Moreover, the z-score in experiment [4] was -0.652 (inactive).
In the case of `CCCC=C(CCC)[C@@H](NC(=O)c1ccccc1)c1ccc(C(=O)OC)cc1`, the composite z-score was 0.578 in experiment [1]; 0.374 in experiment [2]; -0.0902 in experiment [3]; 1 in experiment [5]; 0.294 in experiment [6]; 0.891 in experiment [7]. Besides, the composite z-score in [8] is 0.806; in [9] it was 0.162; in experiment [10] it was 0.613. The z-score in experiment [4] is -1.98 (inactive).
Regarding `Cc1ccc(F)cc1S(=O)(=O)N[C@@H]1CCN(Cc2ccc3[nH]ccc3c2)C1`, the composite z-score in experiment [1] is 0.114; in [2] it was -0.177; in experiment [3], -0.124; in experiment [5], 0.482; in experiment [6] it was 0.139; in [7], 0.651. For the same molecule, the results for the composite z-score in experiment [8], in experiment [9] and in [10] were 1.08, 0.574 and 0.689, respectively. The z-score in [4] was 0.309 (inactive).
Turning to `NC(=O)[C@@]1(CCS(=O)(=O)c2ccccc2)COC(c2ccc(OCCCO)cc2)=N1`, the composite z-score in experiment [1] was 1.35; in experiment [2], 0.628; in [3], 0.831; in experiment [5] it was 0.19; in [6] it was -0.123; in experiment [7] it was -0.143. Besides, the composite z-score in experiment [8] was -0.232; in experiment [9], -0.526; in experiment [10], 1.21. For the same molecule, the z-score in experiment [4] was 0.129 (inactive).
For `CN1C(=O)C2C(C1=O)C1C=C(c3ccc(CO)cc3)C2C(c2cccs2)N1C` (stereo not given), the composite z-score in experiment [1] is 0.609; in experiment [2], 0.0014; in experiment [3] it was 0.381; in experiment [5], -0.0606; in experiment [6] it was 0.378; in experiment [7], -0.2. Also, the composite z-score was -0.164 in experiment [8], -0.0556 in experiment [9] and 0.779 in experiment [10]. Besides, the z-score in experiment [4] was -0.516 (inactive).
As to `COC(=O)c1ccc([C@H](NC(=O)c2ccccc2)[C@]2(C)C[C@H]2C2CCCCC2)cc1`, the composite z-score in experiment [1] was 0.135; in [2], 0.343; in experiment [3], 1.24; in experiment [5] it was 0.225; in [6] it was 0.0377; in experiment [7], -0.133. The figures for the composite z-score in [8], in experiment [9] and in experiment [10] were 0.4, -0.532 and 0.795, respectively. In addition, the z-score in [4] is 0.736 (inactive).
Take `COC(=O)[C@@]1(Cc2ccc(F)cc2)[C@H]2c3cc(C(=O)N(C)C)n(CCn4cc([N+](=O)[O-])nc4C)c3C[C@H]2CN1C(=O)c1ccccc1`: the composite z-score in [1] is 0.445; in [2] it was 0.539; in experiment [3], 0.648; in [5], -0.279; in [6] it was 0.0339; in experiment [7], -0.0789. Moreover, the composite z-score in experiment [8] is -0.445; in experiment [9] it was -0.145; in [10], 0.894. Further, in experiment [4], the z-score was 1.11 (inactive).
Take `CO[C@H]1O[C@H](CO)[C@@H](OC(=O)Nc2ccc3c(c2)OCO3)[C@@H]2OC(=O)[C@@H](Cc3ccccc3)C/C=C/C[C@H](Cc3ccccc3)C(=O)O[C@@H]12`: the composite z-score in experiment [1] was found to be 0.915; in experiment [2] it was 0.0902; in experiment [3], 0.259; in [5], 1.39; in experiment [6], 0.708; in experiment [7], 0.342. Moreover, the composite z-score in experiment [8] is 0.817; in experiment [9] it was 0.401; in [10], 0.996. The z-score in experiment [4] is 0.216 (inactive).
With `COCCOC(=O)N1C(=O)[C@@]2(c3cc(C#CCC(C(=O)OC)C(=O)OC)ccc31)[C@H](C(=O)N1CCCCCCC1)[C@H]1C(=O)O[C@H](c3ccccc3)[C@H](c3ccccc3)N1[C@@H]2c1ccccc1OCCO`, the composite z-score in experiment [1] stood at 1.61; in experiment [2] it was 2.62; in experiment [3], 1.59; in experiment [5], 0.547; in experiment [6], 1.32; in experiment [7], 0.893. In addition, the composite z-score was 1.67 in experiment [8], 0.987 in experiment [9] and 1.96 in experiment [10]. The z-score in [4] is -0.815 (inactive).
For the molecule `C#CCN([C@H](/C=C/C1CC1)[C@@H](O)Cc1ccccc1)[C@@H](Cc1ccccc1)C(=O)OC`, the composite z-score was -0.135 in experiment [1]; -0.281 in experiment [2]; 0.0495 in [3]; -0.351 in experiment [5]; -0.604 in experiment [6]; -0.215 in [7]. In addition, the composite z-score in [8] was 0.232; in [9], -0.0707; in experiment [10] it was 0.858. Moreover, in experiment [4], the z-score was -0.606 (inactive).
As to `COCC1=C([C@H](O)CCc2ccccc2)[C@H](CO)n2c(=O)n(-c3ccccc3)c(=O)n2C1`, the composite z-score was -0.285 in [1]; -0.412 in [2]; -0.39 in [3]; -0.187 in experiment [5]; -0.295 in [6]; 0.445 in experiment [7]. In addition, the composite z-score was -0.41 in experiment [8], 0.353 in experiment [9] and 0.785 in [10]. Also, in experiment [4], the z-score is -1.12 (inactive).
`Cc1c(-c2ccc(-c3ccc(Cl)c(Cl)c3)o2)nc(-c2ccccc2)c2c1CO[Si]2(C(C)C)C(C)C`: the composite z-score in experiment [1] was 0.872; in experiment [2], -0.186; in [3] it was 0.11; in experiment [5], 0.316; in experiment [6], -0.449; in experiment [7], -0.532. In addition, the values for the composite z-score in [8], in experiment [9] and in [10] were -0.382, -0.234 and 0.938, respectively. In experiment [4], the z-score was 2.11 (inactive).
As to `COC(=O)C(CC#Cc1ccc2c(c1)[C@]1(C(=O)N2)[C@H](c2ccc(O)cc2)N2[C@H](c3ccccc3)[C@H](c3ccccc3)OC(=O)[C@H]2[C@@H]1C(=O)N1CCc2cc(OC)c(OC)cc2C1)C(=O)OC`, the composite z-score in experiment [1] turned out to be 1.38; in experiment [2] it was 0.505; in [3], 0.724; in experiment [5], 0.817; in experiment [6], 1.32; in experiment [7], 0.708. Besides, the composite z-score in [8] was 1.29; in [9], 1.06; in [10], -0.0531. In addition, the z-score in experiment [4] was -0.541 (inactive).
With `CC(C)C[C@H]1NC(=O)[C@H](Cc2ccccc2)NC(=O)[C@@]23C(=O)N[C@@H](Cc4ccccc4)C2[C@H](C)[C@@]2(C)O[C@H]2C3/C=C/C/C=C\CNC1=O` (stereo not given in full), the composite z-score is 1.19 in experiment [1]; 0.0099 in experiment [2]; -0.4 in experiment [3]; 0.916 in experiment [5]; 0.979 in experiment [6]; 0.121 in experiment [7]. The figures for the composite z-score in [8], in [9] and in experiment [10] were 0.676, 0.726 and 1.12, respectively. For the same molecule, the z-score in experiment [4] is -0.514 (inactive).
As for `CO[C@H]1O[C@H](CO)[C@@H](OC(=O)Nc2ccccc2)[C@@H]2OC(=O)[C@H](Cc3ccccc3)C/C=C/C[C@@H](Cc3ccccc3)C(=O)O[C@@H]12`, the composite z-score is 1.46 in experiment [1]; 0.273 in experiment [2]; 0.651 in experiment [3]; 1.04 in experiment [5]; 0.56 in [6]; 0.0366 in experiment [7]. Besides, the composite z-score in experiment [8] is 0.877; in experiment [9], 0.048; in experiment [10], 1.14. Moreover, the z-score in [4] is -0.724 (inactive).
